Assay results as given in PMC7862700, “An all-to-all approach to the identification of sequence-specific readers for epigenetic DNA modifications on cytosine”.

Assays:
Test in all cases: DAPPL (digital affinity profiling via proximity ligation, sequencing); 10 mM Tris-HCl pH 7.5, 50 mM NaCl, 1 mM DTT, 4% glycerol, room temperature, 30 min; GST-TFs on glutathione beads, 16-mer random dsDNA library, 0.1% formaldehyde crosslink after washing; high values mean tight binding
[1] = target: T1, FEV (Homo sapiens, UniProt Q99581 1-238); conditions: protein: recombinant; tags: N-terminal GST; dsDNA, one strand shown
T1 sequence: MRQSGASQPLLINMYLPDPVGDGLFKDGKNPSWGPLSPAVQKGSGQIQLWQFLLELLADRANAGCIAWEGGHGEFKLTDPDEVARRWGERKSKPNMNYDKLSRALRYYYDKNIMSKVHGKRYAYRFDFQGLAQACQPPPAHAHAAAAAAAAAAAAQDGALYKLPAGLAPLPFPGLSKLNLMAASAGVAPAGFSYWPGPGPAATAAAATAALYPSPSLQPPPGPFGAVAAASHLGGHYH
Outline: (§1)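 Each value of binding signal is a hexamer's read frequency for a factor divided by the same hexamer's frequency in the tag-only sample. Barcoded, bead-captured GST fusions of human transcription factors made in yeast were pooled with that sample and incubated with 200 nmole of a random double-stranded 16-mer DNA library in Tris/NaCl/DTT/glycerol buffer at room temperature for 30 min. Washing, 0.1% formaldehyde crosslinking, proximity ligation, PCR and Illumina NextSeq500 sequencing followed.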

[2] = target: ETV5 (Homo sapiens, UniProt P41161 1-510); conditions: protein: recombinant; tags: N-terminal GST; dsDNA, one strand shown
Sequence of ETV5 (P41161 whole entry): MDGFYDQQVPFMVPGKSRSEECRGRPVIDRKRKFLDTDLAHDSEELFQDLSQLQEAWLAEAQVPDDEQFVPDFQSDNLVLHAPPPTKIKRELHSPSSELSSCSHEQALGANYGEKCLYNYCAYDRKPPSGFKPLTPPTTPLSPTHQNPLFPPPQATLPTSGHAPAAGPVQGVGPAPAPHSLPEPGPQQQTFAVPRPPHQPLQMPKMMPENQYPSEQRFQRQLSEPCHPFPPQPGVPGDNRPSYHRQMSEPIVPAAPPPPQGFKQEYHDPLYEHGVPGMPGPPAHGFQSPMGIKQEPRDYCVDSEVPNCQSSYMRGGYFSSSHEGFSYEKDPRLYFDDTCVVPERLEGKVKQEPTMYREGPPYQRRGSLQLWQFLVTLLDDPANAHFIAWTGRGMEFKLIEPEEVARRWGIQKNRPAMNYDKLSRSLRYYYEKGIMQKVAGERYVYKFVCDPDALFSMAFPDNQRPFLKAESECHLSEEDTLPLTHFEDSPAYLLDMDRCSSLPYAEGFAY
Outline: as §1

[3] = target: HSF1 (Homo sapiens, UniProt Q00613 1-529); conditions: protein: recombinant; tags: N-terminal GST; chain copies: 3; dsDNA, one strand shown
Sequence of HSF1 (Q00613 whole entry): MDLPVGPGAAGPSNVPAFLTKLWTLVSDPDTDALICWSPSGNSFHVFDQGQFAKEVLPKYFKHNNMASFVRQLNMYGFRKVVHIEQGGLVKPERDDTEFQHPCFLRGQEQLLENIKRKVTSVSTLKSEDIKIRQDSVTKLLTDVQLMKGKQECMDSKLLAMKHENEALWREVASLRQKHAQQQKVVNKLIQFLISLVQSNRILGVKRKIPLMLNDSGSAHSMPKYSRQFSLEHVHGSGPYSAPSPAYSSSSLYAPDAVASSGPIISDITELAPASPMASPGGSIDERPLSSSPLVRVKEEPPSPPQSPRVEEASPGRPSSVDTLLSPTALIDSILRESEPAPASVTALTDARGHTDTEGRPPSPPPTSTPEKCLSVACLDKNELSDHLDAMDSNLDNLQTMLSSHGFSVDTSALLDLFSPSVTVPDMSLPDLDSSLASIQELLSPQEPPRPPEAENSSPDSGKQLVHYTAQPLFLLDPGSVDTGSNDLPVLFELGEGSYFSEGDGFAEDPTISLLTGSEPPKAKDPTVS
Outline: as §1

[4] = target: T2, SPIC (Homo sapiens, UniProt Q8N5J4 1-248); conditions: protein: recombinant; tags: N-terminal GST; dsDNA, one strand shown
T2 sequence: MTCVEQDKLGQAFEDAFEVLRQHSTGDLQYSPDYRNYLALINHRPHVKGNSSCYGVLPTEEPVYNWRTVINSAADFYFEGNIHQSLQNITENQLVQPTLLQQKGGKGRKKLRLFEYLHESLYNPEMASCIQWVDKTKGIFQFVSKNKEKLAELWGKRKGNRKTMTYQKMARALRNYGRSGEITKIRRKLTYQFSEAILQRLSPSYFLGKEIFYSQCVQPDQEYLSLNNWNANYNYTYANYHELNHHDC
Outline: as §1

[5] = target: ELF4 (Homo sapiens, UniProt Q99607 1-663); conditions: protein: recombinant; tags: N-terminal GST; dsDNA, one strand shown
Sequence of ELF4 (Q99607 whole entry): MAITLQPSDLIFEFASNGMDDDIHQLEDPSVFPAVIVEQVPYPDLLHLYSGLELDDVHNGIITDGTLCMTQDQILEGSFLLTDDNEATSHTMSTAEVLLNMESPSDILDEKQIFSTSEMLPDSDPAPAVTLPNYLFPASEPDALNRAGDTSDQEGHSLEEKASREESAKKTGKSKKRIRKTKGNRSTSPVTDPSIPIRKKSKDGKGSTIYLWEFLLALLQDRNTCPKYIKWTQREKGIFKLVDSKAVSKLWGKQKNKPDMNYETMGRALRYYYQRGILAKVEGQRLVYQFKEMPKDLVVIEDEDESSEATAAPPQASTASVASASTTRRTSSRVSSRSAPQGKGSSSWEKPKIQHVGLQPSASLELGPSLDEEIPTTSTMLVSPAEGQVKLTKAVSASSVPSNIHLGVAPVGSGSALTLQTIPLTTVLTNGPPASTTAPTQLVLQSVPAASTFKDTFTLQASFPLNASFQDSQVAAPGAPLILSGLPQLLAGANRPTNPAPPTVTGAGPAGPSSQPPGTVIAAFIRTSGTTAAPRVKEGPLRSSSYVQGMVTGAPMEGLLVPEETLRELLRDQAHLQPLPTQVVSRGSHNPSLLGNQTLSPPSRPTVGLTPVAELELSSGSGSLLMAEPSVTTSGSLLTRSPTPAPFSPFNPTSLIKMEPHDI
Outline: as §1

[6] = target: T3, ELK4 (Homo sapiens, UniProt P28324-2 1-405); conditions: protein: recombinant; tags: N-terminal GST; dsDNA, one strand shown
T3 sequence: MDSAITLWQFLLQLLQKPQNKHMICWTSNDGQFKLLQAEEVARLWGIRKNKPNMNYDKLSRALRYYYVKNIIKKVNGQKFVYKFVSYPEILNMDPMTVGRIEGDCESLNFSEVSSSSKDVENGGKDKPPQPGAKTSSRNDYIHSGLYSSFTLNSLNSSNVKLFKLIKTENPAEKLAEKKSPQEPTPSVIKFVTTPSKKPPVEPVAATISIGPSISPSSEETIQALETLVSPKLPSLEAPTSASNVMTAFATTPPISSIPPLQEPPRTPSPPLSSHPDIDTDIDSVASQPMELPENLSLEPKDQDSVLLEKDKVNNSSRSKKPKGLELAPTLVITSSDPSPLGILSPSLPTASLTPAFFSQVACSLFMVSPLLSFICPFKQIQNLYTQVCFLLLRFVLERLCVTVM
Outline: as §1

[7] = target: T4, ETV2 (Homo sapiens, UniProt O00321 1-342); conditions: protein: recombinant; tags: N-terminal GST; dsDNA, one strand shown
T4 sequence: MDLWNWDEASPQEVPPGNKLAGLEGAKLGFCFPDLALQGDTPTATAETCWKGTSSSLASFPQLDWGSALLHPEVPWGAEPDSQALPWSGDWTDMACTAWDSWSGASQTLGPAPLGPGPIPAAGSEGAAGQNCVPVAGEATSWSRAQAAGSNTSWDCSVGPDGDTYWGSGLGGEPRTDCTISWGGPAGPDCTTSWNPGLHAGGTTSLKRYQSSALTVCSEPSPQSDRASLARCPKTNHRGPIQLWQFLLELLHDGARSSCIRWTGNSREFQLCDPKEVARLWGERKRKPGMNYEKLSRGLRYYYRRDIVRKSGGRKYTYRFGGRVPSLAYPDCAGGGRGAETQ
Outline: as §1

[8] = target: T5, ELF3 (Homo sapiens, UniProt P78545 1-371); conditions: protein: recombinant; tags: N-terminal GST; dsDNA, one strand shown
T5 sequence: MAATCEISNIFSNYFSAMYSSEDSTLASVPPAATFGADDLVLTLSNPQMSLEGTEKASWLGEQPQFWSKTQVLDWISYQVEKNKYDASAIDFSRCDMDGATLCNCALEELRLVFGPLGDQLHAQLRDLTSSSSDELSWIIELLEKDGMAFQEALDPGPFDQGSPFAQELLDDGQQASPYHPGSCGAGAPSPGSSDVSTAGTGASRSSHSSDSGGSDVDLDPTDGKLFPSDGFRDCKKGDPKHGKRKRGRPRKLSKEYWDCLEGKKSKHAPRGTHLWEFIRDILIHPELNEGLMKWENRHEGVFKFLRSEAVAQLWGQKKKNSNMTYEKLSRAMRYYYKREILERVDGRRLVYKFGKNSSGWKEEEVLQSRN
Outline: as §1

[9] = target: CRX (Homo sapiens, UniProt O43186 1-299); conditions: protein: recombinant; tags: N-terminal GST; dsDNA, one strand shown
Sequence of CRX (O43186 whole entry): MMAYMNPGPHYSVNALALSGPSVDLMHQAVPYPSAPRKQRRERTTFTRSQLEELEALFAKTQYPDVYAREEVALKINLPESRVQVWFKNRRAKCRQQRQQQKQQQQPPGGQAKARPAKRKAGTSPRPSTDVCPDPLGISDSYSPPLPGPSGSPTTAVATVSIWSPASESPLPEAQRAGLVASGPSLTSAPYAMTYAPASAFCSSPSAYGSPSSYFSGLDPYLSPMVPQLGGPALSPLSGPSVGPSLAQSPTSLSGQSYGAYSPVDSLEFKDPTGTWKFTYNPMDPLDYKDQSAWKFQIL
Outline: as §1

AAGATG
binding signal [1]: 1.01 fold enrichment (6-mer frequency, TF over GST control) | binding signal [2]: 1.14 fold enrichment (6-mer frequency, TF over GST control) | binding signal [3]: 1.19 fold enrichment (6-mer frequency, TF over GST control) | binding signal [4]: 1.1 fold enrichment (6-mer frequency, TF over GST control) | binding signal [5]: 1.24 fold enrichment (6-mer frequency, TF over GST control) | binding signal [6]: 1.22 fold enrichment (6-mer frequency, TF over GST control) | binding signal [7]: 1.13 fold enrichment (6-mer frequency, TF over GST control) | binding signal [8]: 1.19 fold enrichment (6-mer frequency, TF over GST control) | binding signal [9]: 1.27 fold enrichment (6-mer frequency, TF over GST control)
